The values below come from PubChem BioAssay (EPA / NIEHS).

Structures are written as SMILES. Results filed as inconclusive are left out. The source holds several records for some structures; these can differ, active in one and inactive in another. Activity calls are given as the source filed them. The calls were made as follows: active = hit-call score of the fitted dose curve at least 0.9, where 1 is the maximum; inconclusive = response in the unintended direction; inactive = score below 0.9. Peptide text beside a SMILES is read from it.

The test in a line: TOX21_p53_BLA_p4_viability: Viability Assessment in the Tox21 HCT-116 p53 Agonism Beta-lactamase Assay, Phase 4 (AID 2283597).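 Also: hits lower the luminescence signal meaning cytotoxicity.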 From the text:
TOX21_p53_BLA_p4 is a cell-based, single-readout assay that uses HCT116, a human intestinal cell line, […] in a 1536-well plate.TOX21_p53_BLA_p4_viability is an assay readout measuring cellular ATP content and detected with CellTiter-Glo Luciferase-coupled ATP quantitation.TOX21_p53_BLA_p4_viability used a type of viability reporter where loss-of-signal activity can be used to understand changes in the cell viability. Furthermore, this assay endpoint can be referred to as a secondary readout, because this assay has produced multiple assay endpoints where this one serves a viability function. To generalize the intended target to other relatable targets, this assay endpoint is annotated to the cell cycle intended target family, where the subfamily is cytotoxicity.
Thawing Method: Place 14 mL of pre-warmed thaw medium into a 15 mL of conical tub. Remove the vial of cells to be thawed from liquid nitrogen and thaw rapidly by placing at 37C in a water bath with gentle agitation for 1-2 minutes. Decontaminate the vial by wiping with 70% ethanol before opening in a biological safety cabinet. Transfer the vial contents drop-wise into 14 mL of thaw medium in a sterile 15-mL conical tub. Centrifuge cells at 900 rpm for 4 minutes and resuspend in thaw medium. Transfer contents to the T75 tissue culture flask containing Thaw Medium and place flask in a humidified 37C/5% CO2 incubator. Switch to growth medium at first passage.Propagation Method: Aspirate medium, rinse once in DPBS, add 0.25% Trypsin/EDTA and swirl to coat the cell evenly. Add an equal volume of Growth Medium to inactivate Trypsin after 2-3 minutes incubation at 37C. Centrifuge cells at 900 rpm for 4 minutes and resuspend in growth medium. Cell should be passage or fed at least twice a week.Assay Protocol: Harvest cells from culture in growth medium and resuspend in assay medium. 2.2 Dispense 4000 cells/5 uL/well into 1536-well black/clear bottom plates using a Multidrop dispenser. After the cells were incubated at 37C for 5 hours, 23 nL of compounds dissolved in DMSO were transferred to the assay plate by a PinTool resulting in a 217-fold dilution. Incubate the plates for 16 hours at 37C, 5% CO2. Add 1 uL of 6X LiveBLAzer FRET B/G (CCF4-AM) Substrate Mixture to each well using a BioRAPTR dispenser and incubate the plates at room temperature for 2 hours. Measure fluorescence intensity at 460 and 530 nm emission and 405 nm excitation by an Envision detector. Data is expressed as the ratio of 460nm/530nm emissions. Add 4 uL of Cell-titer Glo to each well using BioRAPTR and incubate the plates at room temperature for […]. For cell viability readout that measures cytotoxicity, 4 ul/well of CellTiter-Glo reagent was added into the assay plates using a Flying Reagent Dispenser. After 30 min incubation at room temperature, the luminescence intensity in the plates was measured using a ViewLux plate reader.
As to `N#CC1(N)CCCCC1`, the result was inactive.
On the same count and under the same terms, under `CCCCOC(=O)C(C)CC` (stereo not given) stands “inactive”.
For the compound `CCCCC/C=C\C/C=C\CCCCCCCC(=O)O`, the outcome was inactive.
On the same count and under the same terms, under `C=CCCCCCCCCC=O` stands “inactive”; under `CCCCC1C(=O)N(c2ccccc2)N(c2ccccc2)C1=O`, “inactive”; under `CCCCc1ccc(Cl)cc1`, “inactive”.
For the compound `Clc1cc(Cl)c(Cl)c(Cl)c1Cl`, the outcome was inactive.
As for `CC(=O)OC/C=C(/C)CCC=C(C)C`, the compound was called inactive.
As for `CCCCCCOc1ccc(N)cc1`, the outcome was inactive.
On the same count and under the same terms, under `COCC(=O)O` stands “inactive”; under `O=C1CCCCCCCCCCCN1`, “inactive”.
`Cc1cccc(C(C)(C)C)c1O`: the compound was called inactive.
On to `CC(C)(C)NC(=O)[C@H]1CC[C@H]2[C@@H]3CC[C@H]4NC(=O)C=C[C@]4(C)[C@H]3CC[C@]12C`, for which the outcome was inactive.
With `CCCCCCC=O`, the compound was classed as inactive.
By AC50 is commonly meant the concentration giving half of the maximal activity seen. On to `CCCCCCCCCCCCc1ccc(O)cc1`, for which the AC50 is 16.3 µM (active).
In the case of `N=C1C=CC(=C(c2ccc(N)cc2)c2ccc(N)cc2)C=C1`, the outcome was inactive.
Same read-out and setting: then `CC(C)[N+](C)(CCOC(=O)C1c2ccccc2Oc2ccccc21)C(C)C`, with “inactive”; and `CC(C)CCCCCOC(=O)CS`, with “inactive”.
In the case of `Cc1noc(NS(=O)(=O)c2ccc(N)cc2)c1C`, the call was inactive.
As to `CN(C)c1ccc2nc3ccc(=[N+](C)C)cc-3sc2c1`, the call was inactive and the AC50 was 10.8 µM (active).
Turning to `CC1(C)[C@@H]2CC[C@@]1(C)C(=O)C2`, the compound was called inactive.
On to `O=C(OCCc1ccccc1)c1ccccc1`, for which the compound was classed as inactive.
Take `CC(Cl)COP(=O)(OCC(C)Cl)OCC(C)Cl` (stereo not given): the result was inactive.
On to `CC(=O)c1ccc(S(=O)(=O)NC(=O)NC2CCCCC2)cc1`, for which the outcome was inactive.
Still for that read-out and setting: then `CC(C)(C)N`, with “inactive”; and `CCCCCCOC(=O)CCCCC(=O)OCCCCCC`, with “inactive”; and `CC(C)CC(=O)OCc1ccccc1`, with “inactive”.
With `CCCCCC[C@@H](O)C/C=C\CCCCCCCC(=O)OCC(O)CO` (stereo not given in full), the compound was called inactive.
Still for that read-out and setting: then `CCCC(C)C(=O)OCC` (stereo not given), with “inactive”; and `CCCCCOC(=O)CCCCC`, with “inactive”.
The same measure, in the same setting: under `CCCCC1CCC(=O)O1` (stereo not given) stands “inactive”.
The same measure, in the same setting: under `CC(CC=O)CC(C)(C)C` (stereo not given) stands “inactive”; under `CCc1cccc(C)c1N`, “inactive”; under `Fc1ccc(Br)cc1`, “inactive”.
As to `C=C(C)C(=O)OCCOC(=O)C(=C)C`, the outcome was inactive.
On the same count and under the same terms, under `NC(=O)Nc1ccccc1` stands “inactive”; under `CCCCC(=O)O`, “inactive”.
In the case of `Oc1c(Cl)cc(Cl)c(Cl)c1Cl`, the outcome was inactive.
For the compound `COC(=O)[C@H](Cc1ccccc1)NC(=O)[C@@H](N)CC(=O)O` (H-Asp-Phe-OMe), the outcome was inactive.
